Consider 1 compound from PubChem BioAssay AID2284146 (EPA ToxCast).

Molecules are shown by their SMILES. The source made the active and inactive calls. Rule for the calls: active = hit-call score of the fitted dose curve at least 0.9, where 1 is the maximum; inactive = score below 0.9.

Chain of human Adrenoceptor alpha2A Antagonism, ADRA2A (gene 150) (P08913 whole entry, looked up): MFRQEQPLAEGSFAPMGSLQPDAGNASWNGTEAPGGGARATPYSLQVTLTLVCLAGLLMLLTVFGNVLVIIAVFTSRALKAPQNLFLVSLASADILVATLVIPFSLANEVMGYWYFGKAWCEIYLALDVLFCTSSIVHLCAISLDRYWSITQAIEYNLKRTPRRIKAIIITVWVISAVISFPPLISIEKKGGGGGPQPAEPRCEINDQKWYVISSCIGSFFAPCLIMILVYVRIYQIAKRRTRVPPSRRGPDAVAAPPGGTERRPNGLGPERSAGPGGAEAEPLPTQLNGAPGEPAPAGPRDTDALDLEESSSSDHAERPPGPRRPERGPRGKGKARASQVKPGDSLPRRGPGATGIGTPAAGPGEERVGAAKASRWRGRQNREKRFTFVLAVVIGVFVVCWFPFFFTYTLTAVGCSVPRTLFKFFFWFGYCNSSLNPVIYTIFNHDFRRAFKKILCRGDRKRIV

This assay addresses human Adrenoceptor alpha2A Antagonism, ADRA2A (gene 150) (UniProt P08913). Nature of the assay: ERF_TW_GPCR_hADRA2A: Eurofins (ERF) G Protein-Coupled Receptor (GPCR) Radioligand Binding LeadHunter Assay for human Adrenoceptor alpha2A Antagonism. The protocol:
ERF_TW_GPCR_hADRA2A is a biochemical, single-readout assay that uses extracted gene-proteins in a cell-free assay. Measurements were taken 1 hour after chemical dosing in a 96-well plate. See alpha2A Human Adrenoceptor GPCR Binding (Antagonist Radioligand) Assay, Panlabs.ERF_TW_GPCR_hADRA2A is an assay component calculated from the ERF_TW_GPCR_hADRA2A assay. It is designed to measure radioligand binding using a type of binding reporter as detected by scintillation counting with radiometry technology.Data from the assay component ERF_TW_GPCR_hADRA2A was analyzed at the assay endpoint, ERF_TW_GPCR_hADRA2A, in the positive analysis fitting direction relative to DMSO as the negative control and baseline of activity. Using a type of binding reporter, loss-of-signal activity can be used to understand changes in radioligand binding as they relate to gene ADRA2A. To generalize the intended target to other relatable targets, this assay endpoint is annotated to the gpcr intended target family, where the subfamily is adrenoceptor.
Human recombinant adrenergic alpha2A receptors expressed in CHO-K1 cells are used in modified Tris-HCl buffer pH 7.4. A 2 ug aliquot is incubated with 1.5 nM [3H]Rauwolscine for 60 minutes at 25C. […] Receptors are filtered and washed, the filters are then counted to determine [3H]Rauwolscine specifically bound. […]
Broadly, the AC50 is the concentration giving half of the maximal activity seen. With `O=C(/C=C/c1ccc(O)cc1)CC(=O)/C=C/c1ccc(O)cc1`, the AC50 was 1140 nM (active).
